Records with an inconclusive call do not appear. Active and inactive are the calls of the source. Unless noted, no cut-off is given here; in the data, nearly all actives have AC50 up to about 26 µM.
Experiments:
[1] = viability loss in pontine glioma line – cell-based, SU-DIPG-XVII, MIPE5.0, CellTiter-Glo, qHTS, dose response (AID 1347060); settings: CellTiter-Glo ATP luminescence;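 for AC50: cells exposed to compound for 48 hours before viability readout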
[2] = viability loss in pontine glioma line – cell-based, SU-DIPG-XIII, MIPE5.0, CellTiter-Glo, qHTS, dose response (AID 1347064; cut-off not given, nearly all actives have AC50 up to about 23 µM;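 for AC50: cells exposed to compound for 48 hours before the viability read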); settings: CellTiter-Glo ATP luminescence
[3] = viability loss in pontine glioma line – cell-based, SU-DIPG-XXV, MIPE5.0, CellTiter-Glo, qHTS, dose response (AID 1347065); settings: CellTiter-Glo ATP luminescence;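 note: cells exposed to compound for 48 hours before ATP readout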
[4] = JHH-DIPG-1 glioma cell viability, MIPE5.0 library, CellTiter-Glo luminescence, qHTS (AID 1347067); settings: JHH-DIPG-1 glioma viability, CellTiter-Glo ATP luminescence;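 note: cells exposed to compound for 48 hours before readout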
[5] = growth inhibition of DIPG cells – cell-based, MIPE5.0 library, qHTS (AID 1347068; cut-off not given, nearly all actives have IC50 up to about 30 µM;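 for IC50: cells exposed to compound for 48 hours before viability readout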); settings: SU-DIPG-XXV viability

COC[C@@H](c1ccc(C(F)(F)F)cc1)N1CCN(C2(C)CCN(C(=O)c3c(C)ncnc3C)CC2)C[C@@H]1C
inactive: outcome [1] | outcome [2] | outcome [3] | outcome [4] | outcome [5]

CCc1cccc2c3c([nH]c12)[C@@](CC)(CC(=O)O)OCC3
inactive: outcome [1] | outcome [2] | outcome [3] | outcome [4] | outcome [5]

NC(=O)c1ccccc1Nc1ccnc(Nc2cccc(O)c2)n1
active: AC50 [1] 2.63 µM | AC50 [2] 5.25 µM | AC50 [3] 1.32 µM | AC50 [4] 18.6 µM | IC50 [5] 4.68 µM

CCC(=O)N1CCOc2c(cc(-c3cc(OC)cc(OC)c3)cc2C(=O)N[C@H]2CCCN(C)C2)C1
inactive: outcome [1] | outcome [2] | outcome [3] | outcome [4] | outcome [5]

CC(C)Nc1cc(-c2c[nH]c(C(=O)N[C@H](CO)c3cccc(Cl)c3)c2)c(Cl)cn1
active: AC50 [1] 1.48 µM | AC50 [2] 4.17 µM | AC50 [3] 3.32 µM | AC50 [4] 1.66 µM | IC50 [5] 14.8 µM

O=C(Nc1cnn2ccc(N3CCC[C@@H]3c3cc(F)ccc3F)nc12)N1CC[C@H](O)C1
inactive: outcome [1] | outcome [2] | outcome [3] | outcome [4] | outcome [5]

CC(C)(O)C1CCC(Nc2ccc3ncc(-c4cccc(C(F)(F)F)c4)n3n2)CC1 (stereo not given)
active: AC50 [1] 7.42 µM | AC50 [2] 18.6 µM | AC50 [3] 13.2 µM | AC50 [4] 10.5 µM | IC50 [5] 8.33 µM

Nc1ncccc1-c1nc2ccc(-c3ccccc3)nc2n1-c1ccc(C2(N)CCC2)cc1
active: AC50 [1] 11.8 µM | AC50 [2] 4.17 µM | AC50 [3] 2.95 µM | AC50 [4] 5.9 µM | IC50 [5] 20.9 µM

O=C(O)CNC(=O)c1nc(Cl)c2ccccc2c1O
inactive: outcome [1] | outcome [2] | outcome [3] | outcome [4] | outcome [5]

O=C(NC[C@H](O)CN1CCc2ccccc2C1)c1cc(NC2COC2)ncn1
inactive: outcome [2] | outcome [3] | outcome [4] | outcome [5]
active: AC50 [1] 23.5 µM

C[C@H](CN(C)C)Oc1nc(Nc2cc3cccc(Cl)c3cn2)cnc1C#N
active: AC50 [1] 16.6 µM | AC50 [2] 13.2 µM | AC50 [3] 16.6 µM | AC50 [4] 8.33 µM
inactive: outcome [5]

CCN1CCN(Cc2ccc(NC(=O)Nc3ccc(Oc4cc(NC)ncn4)cc3)cc2C(F)(F)F)CC1
active: AC50 [1] 7.42 µM | AC50 [2] 3.32 µM | AC50 [3] 10.5 µM | AC50 [4] 3.72 µM | IC50 [5] 7.42 µM

COc1ccc(N2C(=O)N(c3c(C)cccc3Cl)Cc3cnc(Nc4ccc(C5CCN(C)CC5)cc4OC)nc32)nc1
active: AC50 [1] 3.72 µM | AC50 [2] 9.34 µM | AC50 [3] 9.34 µM | AC50 [4] 16.6 µM | IC50 [5] 14.8 µM

NC(=O)/C(=C/n1cnc(-c2cc(C(F)(F)F)cc(C(F)(F)F)c2)n1)c1cncnc1
active: AC50 [1] 0.417 µM | AC50 [2] 2.09 µM | AC50 [3] 2.35 µM | AC50 [4] 11.8 µM | IC50 [5] 3.32 µM

CN1CCN(c2ccc(Nc3ncc4cc(C#N)c(=O)n(C5CCCC5)c4n3)cc2)CC1
active: AC50 [1] 3.72 µM | AC50 [2] 8.33 µM | AC50 [3] 5.25 µM | AC50 [4] 10.5 µM | IC50 [5] 4.17 µM

C=C1C(=O)O[C@@H]2[C@H]3C(C)=CC[C@@]34O[C@@]4(C)CC[C@@H]12
active: AC50 [1] 11.8 µM | AC50 [2] 11.8 µM | AC50 [3] 9.34 µM | AC50 [4] 8.33 µM | IC50 [5] 20.9 µM

C=C1C[C@H]2C=Nc3cc(OCCCOc4cc5c(cc4OC)C(=O)N4CC(=C)C[C@H]4C=N5)c(OC)cc3C(=O)N2C1
active: AC50 [1] 0.00186 µM | AC50 [2] 0.0209 µM | AC50 [3] 0.0166 µM | AC50 [4] 0.00372 µM | IC50 [5] 0.0742 µM

O=C(O)CC(C(=O)O)n1c(O)c(C2=c3cc(Br)ccc3=NC2=O)sc1=S (stereo not given)
inactive: outcome [1] | outcome [2] | outcome [3] | outcome [4] | outcome [5]

COc1cc(-c2cn(C)c(=O)c3cnccc23)cc(OC)c1CN(C)C
inactive: outcome [1] | outcome [2] | outcome [3] | outcome [4] | outcome [5]

Cc1ccc(NC(=O)NCc2ccc3c(c2)CN(C2CCC(=O)NC2=O)C3=O)cc1Cl (stereo not given)
active: AC50 [1] 0.00742 µM | AC50 [2] 0.00296 µM | AC50 [3] 0.00186 µM | AC50 [4] 0.00118 µM | IC50 [5] 0.00372 µM

CC(C)(NS(=O)(=O)c1ccc2c(Cl)cnc(N=C(N)N)c2c1)C(=O)O
inactive: outcome [1] | outcome [2] | outcome [3] | outcome [4] | outcome [5]

Source: PubChem BioAssay
